Measured values taken from PubChem BioAssay (NCI).
About 83,000 compounds went through this panel and 20% of them were active in at least one assay; those are over-represented in the sample as a whole.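 Step 1: grow cells in 96-well plates. Step 2: add test compound at a single concentration. Step 3: incubate 48 h. Step 4: record percent growth.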 A number with no mark means an inactive call. Calls of active or inactive are those of the source. How the source made its calls: active means growth percent below 10; inactive means the rest.

Tests used:
Experiment in all cases: NCI-60 one-dose screen, 48 h (100 = growth as untreated, 0 = no growth, -100 = all killed)
Conditions in all cases: 10 µM unless noted
[1] = test system: SR leukemia
[2] = test system: RPMI-8226 leukemia
[3] = test system: OVCAR-8 ovarian
[4] = test system: OVCAR-5 ovarian
[5] = test system: OVCAR-4 ovarian
[6] = test system: SK-OV-3 ovarian
[7] = test system: IGROV1 ovarian
[8] = test system: OVCAR-3 ovarian
[9] = test system: HS 578T breast
[10] = test system: NCI/ADR-RES ovarian

Compound	growth [1]	growth [2]	growth [3]	growth [4]	growth [5]	growth [6]	growth [7]	growth [8]	growth [9]	growth [10]
COc1ccc(S(=O)(=O)N2CCCCCC2)cc1NC(=O)c1[nH]c(C)c2c1CCCCC2=O	35.6%	10.7%	28.5%	50.5%	37.3%	14.1%	24.2%	30.4%	17.5%	29.2%
O=C(Cc1ccccc1Nc1c(Cl)cccc1Cl)NN1C(=O)/C(=C/c2ccc(Br)cc2)SC1=S	132%	106%	100%	100%	114%	100%	97.7%	109%	96.4%	105%
CCOC(=O)n1cc(-c2nonc2-c2cn(C)c3ncccc23)c2cc(F)ccc21	84%	58.3%	84.5%	87.7%	55.3%	85.8%	56.3%	77.6%	79.4%	74%
CNC(=O)c1cc(Oc2ccc(NC(=O)Nc3ccc(Cl)c(OC(F)(F)F)c3)c(F)c2)ccn1	30%	13.6%	30.3%	56.7%	5.4% (active)	64.9%	46.4%	39.8%	51.9%	31.6%
O=C1Nc2cc(-c3ccc(O)cc3)ccc2/C1=C/c1ccc[nH]1	5.01% (active)	3.47% (active)	12.3%	19%	26.3%	8.32% (active)	13%	4.63% (active)	18.1%	-1.85% (active)
CC(=O)c1cc2c(N)c(C(=O)Nc3ccccc3)sc2nc1C	51.8%	89%	93.9%	96%	88.9%	28.8%	83.9%	90%	69.8%	75.9%
O=C(O)c1ccc(NC(=O)c2ccc(-c3cccc([N+](=O)[O-])c3)o2)cc1	113%	101%	103%	106%	93.9%	98.8%	92.2%	102%	90.7%	98.5%
C#CCOc1ccc2ncnc(NCc3cccc(NC(=O)CCl)c3)c2c1	15.7% [8.25 µM]	21% [8.25 µM]	17.2% [8.25 µM]	55.3% [8.25 µM]	31.6% [8.25 µM]	83% [8.25 µM]	-68.1% [8.25 µM] (active)	24.2% [8.25 µM]	50.2% [8.25 µM]	77.7% [8.25 µM]
Nc1nc2ccc3[nH]ncc3c2c2c1CCCC2	-16.6% (active)	6.83% (active)	7.6% (active)	8.24% (active)	16.2%	16.6%	8.21% (active)	5.2% (active)	-9.88% (active)	2.46% (active)
COc1ccc(C(=O)/C=C/c2cccnc2Nc2cc(OC)c(OC)c(OC)c2)cc1	-0.688% (active)	-21.2% (active)	-0.898% (active)	37.7%	39.8%	24.7%	72%	11.5%	36.7%	4.44% (active)
NNCCc1ccc(NC(=O)CCCc2ccc(/C=C/C(=O)NO)cc2)cc1	18.2%	37.5%	8.02% (active)	71.4%	29.9%	64.1%	62.9%	55.3%	21.2%	44.3%
COc1ccc(-c2nc3cc(C(=O)Nc4cc(OC)c(OC)c(OC)c4)ccc3n2C2CCCCC2)cc1	57.5%	91.7%	96.6%	98.1%	109%	104%	96.5%	101%	81.9%	98.3%
CCCc1cc(=O)n2c(C(=O)Nc3ccc(F)cc3)c(C(=O)Nc3ccc(F)cc3)sc2n1	53.4% [30 µM]	78.2% [30 µM]	16.6% [30 µM]	74.7% [30 µM]	36.9% [30 µM]	48.5% [30 µM]	72.6% [30 µM]	35.3% [30 µM]	6.12% [30 µM] (active)	33% [30 µM]
NS(=O)(=O)c1ccc(CN=C2NC(=O)S/C2=C\c2ccc(Br)cc2)cc1	119%	99.8%	106%	94.1%	112%	94.3%	96.9%	106%	97.6%	105%
C=C(C)C1CC(O)C2(C)CCCC3C2C1CC(C)C3(C)CC/C(C)=C/C(O)C1CCC(=O)c2c(OC)cc(OC)cc21 (stereo not drawn)	26.6%	6.09% (active)	41.6%	86.9%	23.3%	51%	50.9%	32.7%	61.6%	45.9%
CC1=C[C@H]2c3c(c(O)c(O)c4oc5ccccc5c(=O)c34)[C@H](c3cc(O)c(O)c4oc5ccccc5c(=O)c34)[C@H]2C(C)(C)C1	0.353% (active)	15.2%	1.23% (active)	25.8%	1.7% (active)	-14.1% (active)	-4.25% (active)	10.4%	-4.62% (active)	23.9%
CNC(=O)c1cc(Oc2ccc(NC(=O)Nc3ccc(Cl)c(SC)c3)c(F)c2)ccn1	31.4%	27.6%	49.9%	77.8%	16.3%	79.5%	56.4%	61.2%	56%	47.8%
COC(=O)c1cccc(NC(=O)c2ccc(-c3cccc(N)c3)o2)c1	95.8%	78.8%	75.7%	107%	101%	105%	100%	107%	92.2%	99.7%
Cc1ccc(NC(=O)C2CCC(CN3CCN(C)CC3)CC2)cc1Nc1nccc(-c2cccnc2)n1 (stereo not drawn)	90.9%	96.6%	111%	92%	108%	110%	110%	103%	85.1%	97.5%
O=C1c2c(O)cc(O)cc2-c2c(-c3ccc(O)cc3)oc3cc(O)cc1c23	0.6% (active)	41.8%	46.6%	111%	61.5%	15.7%	52.2%	44%	32.1%	90.4%
C#CCOc1ccc2ncnc(N3CCN(C(=O)CCl)CC3)c2c1	33.4% [8.25 µM]	92.9% [8.25 µM]	72.2% [8.25 µM]	93.3% [8.25 µM]	63.8% [8.25 µM]	68.6% [8.25 µM]	-30.9% [8.25 µM] (active)	78.7% [8.25 µM]	94.6% [8.25 µM]	98.5% [8.25 µM]
CC(=O)O[C@H]1[C@@H]2OC(=O)C(CSc3ccccc3)[C@@H]2C[C@H]2O[C@]2(C)CC/C=C(\C)CCC[C@@H]1C (stereo partly drawn)	58.2%	51.6%	28.7%	83.6%	34.3%	103%	–	-9.73% (active)	69.6%	–
